ROC1-CUL1 inh = inhibitors of human ROC1-CUL1 ubiquitin ligase activity; E3 ubiquitin-protein ligase RBX1 (Homo sapiens) + Cullin-1 (Homo sapiens), P62877+Q13616; inhibition, % at 10 µM; 140,000 compounds, 0.6% hits; in vitro K48 di-Ub FRET, acceptor:donor ratio, 45 min; AID 1347404, 2020; in the data active = inhibition above about 25%
Target sequence (P62877 whole entry, looked up): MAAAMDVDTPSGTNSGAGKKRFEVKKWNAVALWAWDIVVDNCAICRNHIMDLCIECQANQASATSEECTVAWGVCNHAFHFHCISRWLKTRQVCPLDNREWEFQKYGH
Target sequence (Q13616 whole entry, looked up): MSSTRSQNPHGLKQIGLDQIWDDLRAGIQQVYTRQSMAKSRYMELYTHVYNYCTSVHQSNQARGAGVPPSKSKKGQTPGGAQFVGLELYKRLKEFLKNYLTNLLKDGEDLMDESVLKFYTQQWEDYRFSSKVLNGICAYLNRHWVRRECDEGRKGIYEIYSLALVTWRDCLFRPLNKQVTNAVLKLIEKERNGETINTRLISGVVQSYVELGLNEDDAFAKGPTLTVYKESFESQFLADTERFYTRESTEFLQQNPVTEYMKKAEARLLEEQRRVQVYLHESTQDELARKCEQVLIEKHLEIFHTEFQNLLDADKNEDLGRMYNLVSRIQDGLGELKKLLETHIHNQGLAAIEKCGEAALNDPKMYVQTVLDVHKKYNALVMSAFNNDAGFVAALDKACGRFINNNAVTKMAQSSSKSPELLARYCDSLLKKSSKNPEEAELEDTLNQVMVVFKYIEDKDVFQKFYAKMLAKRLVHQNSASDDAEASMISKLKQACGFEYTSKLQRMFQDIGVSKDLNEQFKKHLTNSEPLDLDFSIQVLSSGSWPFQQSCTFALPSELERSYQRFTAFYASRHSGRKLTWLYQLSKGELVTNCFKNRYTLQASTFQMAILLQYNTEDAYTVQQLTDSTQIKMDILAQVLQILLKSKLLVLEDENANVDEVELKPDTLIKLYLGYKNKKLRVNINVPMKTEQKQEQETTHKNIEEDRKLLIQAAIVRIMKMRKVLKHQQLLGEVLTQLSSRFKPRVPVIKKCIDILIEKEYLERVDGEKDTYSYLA
A number is an active result. This excerpt belongs to a sample that is enriched for hits.

For CCCN1CCN(CC2=NC(=O)NC(c3ccc(OC(C)C)cc3)C2C(=O)OCC)CC1 (centres undefined) the results were ROC1-CUL1 inh inactive.
COC(=O)C12CCC(C)(C(OC(=O)c3cc4ccccc4oc3=O)C1)C2(C)C (centres undefined) was read as ROC1-CUL1 inh inactive.
`CCOc1cc(C=C2C(=O)NC(=S)NC2=O)cc(Br)c1OCc1ccc(C(=O)O)cc1` gave ROC1-CUL1 inh inactive.
Screening Cc1ccc(/C=c2/sc3n(c2=O)C(c2ccc(C)cc2)C2=C(N=3)c3ccccc3CC2)cc1 (centres undefined) returned ROC1-CUL1 inh inactive.
Screening CN1C(=O)C(C=NCc2ccccc2)c2ccccc21 (centres undefined) returned ROC1-CUL1 inh inactive.
COc1cccc(Cn2nnc3c2C(=O)c2ccccc2C3=O)c1 was read as ROC1-CUL1 inh inactive.
`Cc1nc(N2CCc3ccccc32)nc2c1C(=O)CC(C)(C)C2` gave ROC1-CUL1 inh inactive.
For O=C1c2c(Cl)c(Cl)c(Cl)c(Cl)c2C(=O)C1C(c1ccccc1)c1ccccc1 the results were ROC1-CUL1 inh 62.
For OCNc1nc2c3ccccc3nc(CCN3CCCCC3)n2n1 the results were ROC1-CUL1 inh 46.
Screening CCOc1ccccc1NC(=O)c1sc(C)nc1C returned ROC1-CUL1 inh inactive.
COc1cc(C(c2c(C)[nH][nH]c2=O)c2c(C)[nH][nH]c2=O)ccc1OC(=O)c1cccc(C)c1 was read as ROC1-CUL1 inh inactive.
`CCN1CCN(C2(C(=O)N(C)CC(=O)OC)Cc3ccccc3C2)CC1` gave ROC1-CUL1 inh inactive.
`CCO[C@H]1[C@H](NC(=O)c2ccco2)c2ccccc2C12CCN(C(=O)c1cn3c(C)cccc3n1)CC2` gave ROC1-CUL1 inh inactive.
Screening CCC1(N)C(=O)c2ccccc2C1=O returned ROC1-CUL1 inh inactive.
Screening CC(=O)Nc1ccc(N2N=C(C)/C(=C/c3ccccc3)C2=O)cc1 returned ROC1-CUL1 inh 41.
Screening COc1ccc(-c2ccnc3c2c(=O)[nH]c(=O)n3CCc2ccccc2)cc1 returned ROC1-CUL1 inh inactive.
Screening Cn1c(=O)cc(SCC(=O)N2CCN(c3ccccc3F)CC2)c2ccc(Cl)cc21 returned ROC1-CUL1 inh inactive.
For CCOC(=O)Cn1cc(/C=c2\sc3n(c2=O)C(c2ccc(SC)cc2)C(C(=O)OCC)=C(c2ccccc2)N=3)c2ccccc21 (centres undefined) the results were ROC1-CUL1 inh inactive.
CN1CCN(CC(O)COC2CCCCC2)CC1 (centres undefined) was read as ROC1-CUL1 inh inactive.
`COCC(=O)Nc1cccc(-c2cccc(-c3ccn[nH]3)c2)c1` gave ROC1-CUL1 inh inactive.
Screening O=C(O)CCSc1ncnc2ccccc12 returned ROC1-CUL1 inh inactive.
Screening COCCN1C(=O)/C(=C/c2ccccc2OCc2cccc(C(=O)O)c2)SC1=Nc1ccccc1 returned ROC1-CUL1 inh 67.7.
For CC1=NOC(=O)/C1=C/c1cccn1C the results were ROC1-CUL1 inh inactive.
`CCCn1c(=O)c2c(nc3n2C(C)C(C)=NN3CC)n(C)c1=O` (centres undefined) gave ROC1-CUL1 inh inactive.
`C=CCOc1ccc(/C=C2\SC(=Nc3ccccc3)NC2=O)cc1OCC` gave ROC1-CUL1 inh inactive.
Screening O=C1C=C(N2CCc3ccccc32)c2ccccc2C1=O returned ROC1-CUL1 inh 76.7.
For CC(CCc1nc2ccccc2o1)C1CCC2C3CC[C@@H]4CC(OCCC(=O)O)CC[C@]4(C)C3CC[C@]12C (some centres undefined) the results were ROC1-CUL1 inh 40.
Screening C=CCn1nnc(NC(=O)c2ccccc2)n1 returned ROC1-CUL1 inh inactive.
`O=C(CSc1nc2cc(F)c(F)cc2[nH]1)c1ccc(-c2ccccc2)cc1` gave ROC1-CUL1 inh inactive.
Screening CCCC(=O)Nc1cccnc1Cl returned ROC1-CUL1 inh inactive.
For Cc1ccc(C(=O)CSc2nsc(SCC(=O)c3ccc(C)cc3)c2C#N)cc1 the results were ROC1-CUL1 inh inactive.
Screening O=C1C(=Nc2ccc(F)cc2)CC(c2ccc([N+](=O)[O-])cc2)N1c1ccc(F)cc1 (centres undefined) returned ROC1-CUL1 inh inactive.
`O=C(O)c1ccc(-c2nc3ccccc3n2-c2ccccc2)cc1` gave ROC1-CUL1 inh inactive.
For CCOc1ccc2c(c1)c(=O)c(S(=O)(=O)c1ccc(C)cc1)cn2Cc1ccccc1Cl the results were ROC1-CUL1 inh inactive.
`Cc1c(C(=O)O)cccc1-n1c(C)cc(/C=N/NC(=O)c2cc3ccccc3o2)c1C` gave ROC1-CUL1 inh inactive.
For CCc1ccc(C2C(C(=O)c3ccc4c(c3)CC(C)O4)C(=O)C(=O)N2CCOC)cc1 (centres undefined) the results were ROC1-CUL1 inh inactive.
CC(C)CNS(=O)(=O)c1ccc(OCC(=O)Nc2cccc(F)c2)cc1 was read as ROC1-CUL1 inh inactive.
Screening CC(C)(C)CN1CCCC2(CCN(C(=O)c3cnccn3)C2)C1 (centres undefined) returned ROC1-CUL1 inh inactive.
COc1cccc(-c2ccc3c(N)c(C(=O)Nc4ccc(C)c(Br)c4)sc3n2)c1 was read as ROC1-CUL1 inh inactive.
`CC(C)c1ccc2c(c1)C(O)Cc1cc(Cl)ccc1S2` (centres undefined) gave ROC1-CUL1 inh inactive.
COc1cc(C2N3CC4(C(C)C)CN2CC(C(C)C)(C3)C4=O)ccc1O (centres undefined) was read as ROC1-CUL1 inh inactive.
For COc1cc(/C=C2/C(=O)NN(c3ccc(C)c(Cl)c3)C2=O)ccc1OCc1ccccc1 the results were ROC1-CUL1 inh inactive.
For CC1=NN(c2cc(Cl)cc(Cl)c2)C(=O)/C1=C\c1ccc(N2CCOCC2)cc1 the results were ROC1-CUL1 inh inactive.
O=S(=O)(Cc1ccc(F)cc1)Nc1ccc(F)cc1 was read as ROC1-CUL1 inh inactive.
For CCCCOc1cccc(NC(=O)c2ccco2)c1 the results were ROC1-CUL1 inh inactive.
CCC(Oc1ccccc1OC)C(=O)NC(C)C (centres undefined) was read as ROC1-CUL1 inh inactive.
CC(=O)N(C)C1=C(N2CCCC2)C(=O)c2ccccc2C1=O was read as ROC1-CUL1 inh inactive.
N#CC1C(=N)Oc2n[nH]c(-c3ccccc3)c2C1c1ccccc1Cl (centres undefined) was read as ROC1-CUL1 inh inactive.
`O=C1N(CC2CCCCC2)CCCC1(O)CNCc1n[nH]c2c1CCC2` (centres undefined) gave ROC1-CUL1 inh inactive.
Screening CN1C(=O)C2C=C(c3ccccc3)C1C(C(=O)O)C2C(=O)O (centres undefined) returned ROC1-CUL1 inh inactive.
For CCCCCCCCN1C(=O)/C(=C\c2ccc(N(C)C)cc2)C(=O)N(CCCC)C1=O the results were ROC1-CUL1 inh inactive.
CCCn1c(=O)n(-c2ccccc2)c(=O)c2sc3ccccc3c21 was read as ROC1-CUL1 inh inactive.
Screening Cc1ccccc1NC(=O)CN1C(=O)S/C(=C\c2ccc(-c3cc(C(=O)O)ccc3C)o2)C1=O returned ROC1-CUL1 inh inactive.
For COc1ccccc1C1CC(c2ccccc2)=NN1c1ccccc1 (centres undefined) the results were ROC1-CUL1 inh inactive.
Screening Cc1cc(/C=C2\C(=O)NC(=S)N(c3ccccc3F)C2=O)c(C)n1-c1ccc(C(=O)O)c(Cl)c1 returned ROC1-CUL1 inh 86.
For COC(=O)c1cccc(-c2ccc(/C=C3/C(=O)NN(c4ccc(C)c(C)c4)C3=O)o2)c1 the results were ROC1-CUL1 inh inactive.
For O=C(N/N=C/c1ccccc1F)c1ccccc1[N+](=O)[O-] the results were ROC1-CUL1 inh inactive.

Assay outcomes: PubChem, Pan Lab, Icahn School of Medicine at Mount Sinai
